# Test results from PubChem BioAssay AID1572 (National Center for Advancing Translational Sciences (NCATS), 2009).
# Inconclusive results are not listed. A number with no mark means an inactive call. Active and inactive are the calls of the source. Calls come from the whole dose curve; as a rule, active = well fitted curve in either direction with a large enough effect; inconclusive = small, poorly fitted or top-dose-only effect; inactive = flat fitted curve, though single readings scatter.
# Assay: Total Fluorescence Confirmation Counterscreen for Inhibitors of the Interaction of Thyroid Hormone Receptor and Steroid Receptor Coregulator 2
# Conditions: Texas Red total fluorescence, TRbeta/SRC2 FP artifact counterscreen; series mostly up to 92.2 µM; total fluorescence change, both ways: at the top concentration
# How it was run: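 Flags fluorescent or light-absorbing compounds: after 5 hr at ambient temperature, 0.6 uM TRbeta LBD plus 20 nM SRC2 Texas Red (1uM T3, 5% DMSO) read at 555/632 nm; TF = S + 2P from parallel and perpendicular channels.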
Compound,"total fluorescence change, both ways",Potency
O=c1[nH]c(Nc2ccccc2)cc2ccccc12,5.66%,–
O=C(O)[C@H]1CN(CCCP(=O)(O)O)CCN1,-7.22% [at 184 µM],–
Nc1cnccc1C(=O)O,11.1%,–
CCOc1cc(C(c2c(C)[nH][nH]c2=O)c2c(C)[nH][nH]c2=O)ccc1OS(=O)(=O)c1ccc(C)cc1,5.37%,–
O=C1CNC(=S)N1c1nc(-c2ccccc2)cs1,–,11.2 µM [quencher] (active)
COC(=O)c1ccccc1-c1ccc(C(c2c(C)[nH][nH]c2=O)c2c(C)[nH][nH]c2=O)o1,4.88%,–
Cc1ccccc1Nc1cc2ccccc2c(=O)[nH]1,–,inactive
Cn1cc[nH]c1=S,-0.484%,–
CCC(C)NC(=O)COC(=O)c1csc2c1CCCC2 (stereo not given),8.07%,–
CN1c2ccccc2C(C)(C)C12C=Nc1c(cc(N3CCOCC3)c3ccccc13)O2 (stereo not given),2.92%,–
Cc1nc2c3cc(F)ccc3n(Cc3ccccc3F)c2s1,0.375%,–
COc1ccc2ccc3c(c2c1)N=CC1(O3)N(C)c2ccccc2C1(C)C (stereo not given),2.19%,–
CC1=NN(Cc2ccccc2)C(=O)C1,4.8%,–
CC1(C)CC(=O)C(N=Nc2cccc(S(=O)(=O)N3CCOCC3)c2)=C(O)C1,-1.25%,–
C=CCNC(=O)/C(C#N)=C\c1cc(Cl)c(OCC)c(OC)c1,-0.935%,–
CN(CCO)c1nc(N)c2c(N)nc3c(c2c1C#N)CC(=O)N3C1CCCC1,-1.92%,–
CN(C(=S)Nc1cccnc1)c1ccc(O)cc1,5.43%,–
CN1N=C(C(C)(C)C)CC1=O,1.82%,–
COc1ccc(-c2nc(CS(=O)CC(=O)NCc3ccccn3)c(C)o2)cc1 (stereo not given),–,35.5 µM [fluorescent] (active)
CCCCOc1ccc(C(=O)CCN2CCOCC2)cc1,8.29%,–
COc1ccc(C(=O)Oc2ccc(C(c3c(C)[nH][nH]c3=O)c3c(C)[nH][nH]c3=O)cc2OC)cc1,6.44% [at 184 µM],–
COc1cc(/C=C(\C#N)C(=O)NCC2CCCO2)ccc1OCCC(C)C (stereo not given),4.15%,–
CCN(CC)S(=O)(=O)c1cccc(N=NC2=C(O)CCCC2=O)c1,6.08%,–
CCSc1ncc(Cl)c(C(=O)Nc2nc3ccc(OC)cc3s2)n1,5.03% [at 184 µM],–
COc1cc(C(c2c(C)[nH][nH]c2=O)c2c(C)[nH][nH]c2=O)ccc1OC(=O)c1cccc(C)c1,1.17% [at 184 µM],–
